TLR9-MyD88 inh – TLR9-MyD88 interaction inhibition; AID 504734; inhibition, % at 4.98 µM; CHO BLA complementation TLR9-MyD88, CCF4 FRET ratio; Q9NR96+Q99836; hit rate 0.21% among 340,000;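 active means inhibition above the mean over all tested compounds plus 3 SD, cut at about 21% in these data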;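 further: 0% = DMSO only wells and 100% = clavulanate BLA inhibitor control wells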
rCAG binder – molecules binding r(CAG) RNA repeats. inhibition, % at 3 µM. AID 651821. hit rate 1.3% among 370,000. r(CAG) RNA repeat, TO-PRO-1 dye displacement fluorescence;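 active means inhibition above the plate cutoff, the mean of all test compounds on that plate plus 3 SD, cut at about 35% in these data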;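 further: 0% = DMSO alone and 100% = 100 µM mitoxantrone as full dye displacement; higher means more dye released from RNA so lower well fluorescence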
ABHD5-PLIN5 inh – ABHD5-PLIN5 protein interaction inhibition; Q00G26+Q8WTS1; Split G. princeps luciferase complementation, luminescence, 4 h; inhibition, % at 4 µM; hit rate 0.78% among 360,000; AID 602281;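 active means inhibition above the mean inhibition across every tested compound plus 3 SD, cut at about 22% in these data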;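 further: 0% = DMSO only wells and the 100% control is not disclosed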
NOD2 RIPK2 PPI – blocks binding of human NOD2 to RIPK2; O43353; CHO BLA complementation NOD2-RIPK2, CCF4 ratio; inhibition, % at 4.98 µM; hit rate 0.38% among 360,000; AID 624267; in the data active means inhibition above about 21%;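 further: 0% = vehicle only and 100% = reference blocker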
PRMT1 inh – inhibitors of human PRMT1; Q99873; recombinant PRMT1, activity-based probe fluorescence polarization; inhibition, % at 2.79 µM; hit rate 1.3% among 370,000;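 active means inhibition above about 21% made by adding two undisclosed values, limit read from the data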
TLR4-MyD88 BLA – TLR4-MyD88 interaction inhibition in cells; O00206+Q99836; HeLa CL3-4 TLR4/MyD88 BLA complementation, FRET ratio; inhibition, % at 8.4 µM; hit rate 0.18% among 200,000; AID 861; in the data active means inhibition above about 25%;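 further: 0% = vehicle and 100% = reference inhibitor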
ABHD5-PLIN5 conf – ABHD5-PLIN5 interaction inhibition, confirmed; shares compounds with ABHD5-PLIN5 inh; biochemical ABHD5-PLIN5 interaction, luminescence; inhibition, % at 4 µM; hit rate 67% among 2,200; in the data active means inhibition above about 23%;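 further: 0% = DMSO vehicle wells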
HNF4 split-luc – HNF4 split-luciferase signal hit, counter-screen; shares compounds with ABHD5-PLIN5 inh; HNF4 dimerization, luminescence, biochemical; inhibition, % at 4 µM; hit rate 77% among 2,200; AID 651674;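 active means mean inhibition across replicate wells exceeding the computed hit threshold, cut at about 13% in these data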;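 further: light from luciferase halves that rejoin when HNF4 fusion proteins dimerize; 0% = DMSO only wells and the 100% control is not given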
Numbers without * were called inactive; · = not tested or not shown. Only some compounds are listed: those with a hit (about 3.3% of all), similar ones and a draw of the others.

SMILES	TLR9-MyD88 inh	rCAG binder	ABHD5-PLIN5 inh	NOD2 RIPK2 PPI	PRMT1 inh	TLR4-MyD88 BLA	ABHD5-PLIN5 conf	HNF4 split-luc
Cc1sc2nc3ccc(NCc4ccco4)nn3c(=O)c2c1C	-1.9	2.6	31.0*	5.4	4.0	-9.4	65.9*	77.4*
Cc1ccccc1N1Cc2ccccc2C1	-0.3	2.1	-1.7	-6.5	3.1	-1.2	·	·
CC(CCc1ccco1)NC(=O)CCc1nnc2ccc(NCc3ccccc3Cl)nn12 (centres undefined)	7.9	-2.2	42.6*	-4.0	13.2	·	40.5*	·
COCC(=O)N(C)C[C@H]1N[C@@](C)(C(=O)OC)[C@H]2C(=O)N(C)C(=O)[C@@H]12	-1.8	2.8	7.6	10.5	2.5	·	·	·
O=C(NCc1ccccc1)C(c1ccccc1F)n1c(=O)c(-c2ccco2)nc2ccccc21 (centres undefined)	·	31.8	66.8*	-11.2	13.0	·	68.6*	31.6*
Cc1ccc(S(=O)(=O)N[C@@H](Cc2ccccc2)C(=O)CCl)cc1	5.8	0.3	53.0*	9.6	17.9	4.4	93.0*	89.7*
COc1cccc(NC(=O)COC(=O)CNC(=O)C2CCCCC2)c1	-2.5	-0.4	0.1	-1.6	2.0	·	·	·
CC1=NN(c2nc(-c3ccc(C)cc3)cs2)C(=O)C1N=Nc1ccccc1O (centres undefined)	·	25.1	-2.1	-0.9	-0.1	-0.1	·	·
Cc1nnc(NC(=O)c2nc(S(=O)(=O)Cc3ccccc3)ncc2Cl)s1	2.4	3.9	33.8*	1.4	3.0	·	70.6*	51.2*
Cc1ccc(NC(=S)N(CCC(C)C)C(C)c2ccncc2)c(Cl)c1 (centres undefined)	-2.2	1.6	-8.4	-6.3	-3.8	·	·	·
CCOc1ccc(N2C(=O)CC(Cc3cc(C)cc(C)c3)C2=O)cc1 (centres undefined)	-6.7	-6.3	-4.2	-1.0	-1.4	·	·	·
CN1/C(=C\C(=O)c2cccnc2)C(C)(C)c2ccccc21	6.8	-4.1	-3.1	-3.7	0.0	14.7	·	·
COC(=O)c1c(NS(=O)(=O)c2cccs2)sc2c1CCCC2	0.0	13.8	3.4	-13.9	3.1	-3.9	·	·
Cc1ccc(C)c(NC(=S)NC(NC(=O)Cc2ccccc2)C(Cl)(Cl)Cl)c1 (centres undefined)	-2.9	2.0	-5.3	-4.1	-1.7	9.1	·	·
O=S(=O)(Cc1ccc(Cl)cc1)c1ccccc1-c1nnc(-c2ccc(Cl)cc2)o1	-5.1	1.0	30.7*	-12.5	-0.3	-1.6	-2.4	-2.6
O=C(O)c1sccc1S(=O)(=O)c1ccccc1	-28.2	-4.0	-2.4	1.9	4.0	-1.2	·	·
CC(C)c1ccc(C2CC(=O)N3CN(Cc4ccco4)CSC3=C2C#N)cc1 (centres undefined)	-3.0	30.9	-6.1	5.8	19.1	-7.4	·	·
CC(O)/C=C/c1ccc2ccccc2n1 (centres undefined)	-4.5	-0.1	23.5*	6.1	1.5	4.7	23.4*	26.1*
O=C(NCCc1nnc2ccc(NCc3ccccc3Cl)nn12)c1ccccc1	8.7	-6.6	52.5*	-2.9	3.1	-22.3	5.8	3.9
Cc1ccc(OCC(=O)N2N=C(c3ccc(Cl)cc3)CC2c2ccco2)c([N+](=O)[O-])n1 (centres undefined)	4.5	0.1	23.5*	6.4	1.6	-11.4	7.3	14.3*
CCN1CCN(c2cc(C)c3cc(NC(=S)N4CCOCC4)ccc3n2)CC1	4.5	6.3	5.7	2.0	-3.7	6.6	·	·
CCCc1cc(=O)oc2cc(C)cc(OC(C)C(=O)NCCCn3ccnc3)c12 (centres undefined)	-13.0	-6.2	1.2	-2.3	-5.4	·	·	·
O=[N+]([O-])c1ccc(N=Nc2ncc[nH]2)cc1	11.5	-1.1	29.9*	-3.8	-1.8	·	57.5*	52.1*
CC(C)N1C/C(=C/c2ccsc2)C(=O)/C(=C/c2ccsc2)C1	6.7	0.3	28.1*	-0.3	0.2	0.3	85.1*	77.6*
Cc1nn(C)cc1NC(=O)CCSc1nc(-c2ccco2)cc(C(F)(F)F)n1	-2.2	-0.4	87.7*	-4.8	-0.8	10.3	5.5	2.9
SMILES	TLR9-MyD88 inh	rCAG binder	ABHD5-PLIN5 inh	NOD2 RIPK2 PPI	PRMT1 inh	TLR4-MyD88 BLA	ABHD5-PLIN5 conf	HNF4 split-luc
O=C(NCCc1ccc(O)cc1)c1[nH]c(C(F)(F)F)nc1-c1ccccc1	·	1.7	-10.1	3.4	-3.4	·	·	·
Cc1c(Cl)cccc1NC(=O)c1ccccc1-c1ccccc1C(=O)O	-6.5	2.8	-2.9	2.1	-1.2	·	·	·
CCC(C)NCCCOc1ccc(C)cc1OC (centres undefined)	0.4	2.5	-6.6	-3.1	1.4	1.6	·	·
O=C(C=Cc1ccccc1Cl)c1ccccc1	-2.1	0.5	36.7*	-2.3	1.4	·	88.2*	70.9*
COc1ccc(-n2cc(CNC3CCN(C)CC3)c(-c3cccc(F)c3)n2)cc1	-4.8	-1.8	31.5*	13.4	-6.3	-2.5	18.7	11.0
CC(C)N1C/C(=C/c2cccnc2)C(=O)/C(=C/c2cccnc2)C1	-1.9	4.4	41.5*	-0.5	2.2	-12.0	85.8*	66.9*
COCCCN1CN(S(=O)(=O)c2ccc(C)cc2C)c2nc3ccccc3nc21	1.3	0.5	27.8*	-2.3	2.8	·	11.7	14.8*
COc1ccc(NCc2nc3ccccc3n2CCOc2ccc(C)cc2)cc1	1.9	-1.9	24.8*	-0.3	3.3	1.8	6.1	9.6
COc1ccc(NC(=O)C(c2cccc3ccccc23)n2c(=O)c(-c3ccco3)nc3ccccc32)cc1 (centres undefined)	·	20.2	25.9*	1.9	1.0	·	23.0*	2.9
CC(C)(C)c1ccc(S(=O)(=O)N2CCC(C(=O)NCC3COCCO3)CC2)cc1 (centres undefined)	·	1.5	·	·	9.2	·	·	·
Cc1ccc(CN(C)C(=O)CCc2nc3sc4c(c3c(=O)[nH]2)CCCC4)o1	-10.3	2.1	32.2*	-1.5	17.1	·	17.4	28.6*
Cc1[nH]c(C)c(S(=O)(=O)Nc2ccccc2Cl)c1C(=O)N1CCCC1	-4.9	0.2	-1.0	-4.5	-2.2	·	·	·
CC(=O)Oc1ccccc1C(=O)NC(C)CCc1ccccc1 (centres undefined)	-6.9	-3.3	-0.4	3.0	-4.4	·	·	·
C=CCC[C@H](CCCCC)OC(=O)/C=C/[C@@H](O)[C@H](O)C[C@@H](O)CC=C	·	2.8	-7.6	-3.8	0.5	·	·	·
NNc1nc2ccc(Cl)cc2s1	3.1	11.5	1.1	3.5	-2.1	0.4	·	·
O=C(Cc1c[nH]c2ccccc12)Nc1ccc(Nc2cccnc2)cc1	·	3.2	·	·	0.9	·	·	·

Screening data: PubChem, The Scripps Research Institute Molecular Screening Center
